Screening data: PubChem, National Center for Advancing Translational Sciences (NCATS)
This is a sample that favours compounds with a hit; in the whole collection about 17% have one here.
TDP1 cell noCPT = qHTS for Inhibitors of human tyrosyl-DNA phosphodiesterase 1 (TDP1): qHTS in cells in absence of CPT. AID 686978, 2013. Potency, µM (titrated, usually from 46.2 µM), hits mostly inhibitors. 420,000 tested, 15% active. DT40 Tdp1-/- hTDP1 cells, no CPT, ATP luminescence, 48 h; note: nearly all actives have a fitted effect of over 55% in size
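Growth of hTDP1-complemented DT40 Tdp1-knockout cells is measured by ATP luminescence after at least 48 hr compound exposure at 37 °C, with DMSO substituting for the 20 nM CPT used in the parallel screen.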
TDP1 block = qHTS Assay for Inhibitors of Tyrosyl-DNA Phosphodiesterase (TDP1); Tyrosyl-DNA phosphodiesterase 1 (Homo sapiens), Q9NUW8; 350,000 tested, 0.28% active; recombinant TDP1, AlphaScreen DNA substrate cleavage; Potency, µM (doses to about 130 µM), usual class: inhibitors; note: nearly all actives have a fitted effect of over 40% in size
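Recombinant E. coli-expressed Tdp1 (1 nM) preincubated with compound 15 min at RT, then 5'-biotin/3'-phosphotyrosine-FITC DNA substrate (15 nM) added for 5 min. AlphaScreen beads (10 ug/ml) added, 10 min RT; tyrosine-FITC cleavage read as signal loss.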
ClpP mod = qHTS Assay for Activators of ClpP. ATP-dependent Clp protease proteolytic subunit (Bacillus subtilis (strain 168)), P80244. purified B. subtilis ClpP, FRET peptide cleavage, 20 min. Potency, µM (top dose mostly 57.5 µM). 340,000 tested, 1.9% active. AID 651965, 2013; active = well fitted falling curve with a large enough effect; inconclusive = small, poorly fitted or top-dose-only effect; inactive = no such curve, though single readings can be large or run the other way; note: the source files actives as falling curves though it sought activators and does not explain the sign; nearly all actives have a fitted effect of over 65% in size
Target sequence (P80244 whole entry, looked up): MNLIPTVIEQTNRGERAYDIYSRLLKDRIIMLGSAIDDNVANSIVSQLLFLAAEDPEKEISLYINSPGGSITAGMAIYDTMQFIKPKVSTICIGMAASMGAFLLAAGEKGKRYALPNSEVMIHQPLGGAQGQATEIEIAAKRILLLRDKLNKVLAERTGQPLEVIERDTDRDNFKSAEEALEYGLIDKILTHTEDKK
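Buffer: 100 mM Tris/HCl pH8, 100 mM KCl, 0.05% low protease BSA, 2.5% glycerol, 0.01% Tween-20. ClpP 10 microg/mL final; 20 min RT; delta FRET normalized to ADEP and DMSO controls.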
TDP1 cell CPT = qHTS for Inhibitors of human tyrosyl-DNA phosphodiesterase 1 (TDP1): qHTS in cells in presence of CPT; chicken DT40 Tdp1-/-;hTDP1 cells + 20 nM CPT, ATP luminescence, 48 h; Potency, µM (titrated, usually from 46.2 µM), usual class: inhibitors; AID 686979, 2013; 420,000 tested, 12% active; note: nearly all actives have a fitted effect of over 55% in size
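Cell growth measured by CellTiter-Glo luminescence after a minimum 48 h, 37 C compound exposure with 20 nM CPT in Tdp1-knockout DT40 cells stably expressing hTDP1, seeded 400/well; qHTS titration format.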
A number is an active result; i = inactive; ? = inconclusive; nt = no result given; [ ] = another dose, or the depositor's remark. Unless noted, calls come from the whole dose curve; as a rule, active = well fitted curve in the direction sought with a large enough effect; inconclusive = small, poorly fitted or top-dose-only effect, or another doubt; inactive = no such curve, though single readings can be large; an effect the other way counts as inactive or inconclusive.

SMILES	TDP1 cell noCPT	TDP1 block	ClpP mod	TDP1 cell CPT
CC(C)=CCC/C(C)=C/CNC(=O)C[C@H]1C[C@H](C(=O)N2CCCCC2)[C@@]2(C)c3[nH]c4cc(CCC(=O)N(C)C)ccc4c3CCN2C1=O	14.6µM	i	i	7.31µM
CC1(C(=O)NCc2cccnc2)CCN1C(=O)Cc1cccs1 (configuration not stated)	i	nt	i	i
CCOc1ccc(-c2nnc(-c3ccncc3)o2)cc1	?	i	?	20.6µM
Cc1c(Cl)cccc1NC(=O)CN1C(=O)COc2ccc(S(=O)(=O)N3CCCCCC3)cc21	?	i	i	16µM
COc1ccc(C(=O)NC(=S)Nc2cccc3nc(C)ccc23)cc1OC	21µM	nt	i	?
CCOc1ccccc1N(CC(=O)NC1CCCC1)S(=O)(=O)c1ccc(C)cc1	21µM	i[0.0935 µM]	nt	?
CCCNC(=O)C1(C)CCCN(Cc2ccc(C(=O)OCC)o2)C1 (configuration not stated)	?	nt	i	?
CCc1ccc(NC(=O)CSc2nc3nc(C)cc(C)n3n2)cc1	?	i	i	?
CC(C)(C)C(=O)Nc1c(C(=O)N2CCN(c3ccc(F)cc3)CC2)oc2ccccc12	15µM	i	i	18µM
Cc1cc(NC(=O)CCN2C(=O)C3C4C=CC(C4)C3C2=O)c2ccccc2n1 (configuration not stated)	21µM	i	i	?
Cc1cccc(CNc2ncnc3ccc(-c4ccccc4Cl)cc23)c1	nt	i	nt	nt
O=C1[C@H]2[C@@H](c3ccccc3)N[C@]3(CCCN(CC4CCCCC4)C3=O)[C@H]2C(=O)N1Cc1ccccc1	?	nt	i	?
C[C@H]1CN=C(N(C)C)N1CC1CCCC1	i	i	i	i
COC(=O)c1ccc(C2c3[nH]c4ccccc4c3C[C@H]3C(=O)N(C)CC(=O)N23)cc1 (some centres not stated)	i	nt	nt	i
COc1ccccc1-c1nc(-c2ccccn2)no1	13µM	i	i	13µM
O=C1CCCCc2sc(Br)c([N+](=O)[O-])c2N1	12µM	nt	nt	12µM
CC1=C(C(=O)OC2CCCCCC2)C(c2c(Cl)cccc2Cl)CC(=O)N1 (configuration not stated)	?	i	i	?
CC1C=CC(C)C(C(=O)c2ccccc2)C1C(=O)c1ccccc1 (configuration not stated)	23.1µM	nt	i	13µM
CCOc1ccc(NC(=O)C2CCC(CNS(=O)(=O)c3ccc(Br)s3)CC2)cc1 (configuration not stated)	?	i	i	i
CC1(C)CC(=O)c2cc(C(=O)Nc3cccc4ccccc34)c(=O)[nH]c2C1	16µM	nt	i	?
Cc1ccc(Nc2ncc(C(=O)N3CCN(c4ccc(F)cc4)CC3)c3ccccc23)cc1Cl	?	i	i	?
CC(NC(=O)Cc1ccccc1)c1ccccc1 (configuration not stated)	i	i	i	i
COc1cccc(CN2CCN(C3CCN(c4ccccc4C)CC3)CC2CCO)c1 (configuration not stated)	18.4µM	i	i	?
COCCCNc1nc2c(c(=O)n(Cc3ccccc3)c(=O)n2C)n1C	i	nt	i	i
Cc1ccc2cc(CN(C(=O)c3ccco3)c3cccc(C)c3C)c(=O)[nH]c2c1	?	i	nt	i
SMILES	TDP1 cell noCPT	TDP1 block	ClpP mod	TDP1 cell CPT
O=C(Nc1ccccn1)C1(c2ccccc2)CCCC1	?	i	i	?
COc1ccc(CN2CCN(C(=O)CCC(=O)Nc3nnc(C4CCCCC4)s3)CC2)cc1F	?	i	i	16.4µM
CC(=O)Nc1ccc(S(=O)(=O)N(C)CC(=O)OCC(=O)c2ccc[nH]2)cc1	i	i	i	i
CCOc1ccc(C(C)(C)C)cc1S(=O)(=O)Nc1ccncc1	i	i	i	i
Cc1ccc(C(=O)C(C(=O)/C=C/c2ccccc2)=C2SCCCS2)cc1	4.6µM	i	i	5.8µM
Cc1ccc(-n2ncc3c(NCc4ccco4)ncnc32)cc1C	i	i	nt	i
CCC(C)(C)NC(=O)C(c1sccc1C)N(Cc1ccco1)C(=O)c1csnn1 (configuration not stated)	16µM	nt	nt	16µM
Fc1cccc(/C=N/NC(=S)Nc2ccccc2Cl)c1	2.6µM	i	i	6.5µM
Cc1ccc(-c2cc(C(=O)NCc3ccccn3)c3ccccc3n2)cc1C	7.3µM	i	32µM	?
CC1=NN(c2ccccc2)C(=O)C1N=Nc1cccc(O)c1 (configuration not stated)	16µM	i	nt	16µM
COc1cc(=O)n2c(c1C(=O)NCc1ccc3c(c1)OCO3)CCN(C(=O)c1ccc(C)cc1)CC2	i	nt	nt	i
CCOc1ccc(C2CC(=O)c3c([nH]c(C(=O)OC4CCC(C)CC4)c3C)C2)cc1 (configuration not stated)	i	i	i	i
Cc1ccc(-c2cc(C(=O)NC(C)c3ccccc3)c3ccccc3n2)cc1C (configuration not stated)	?	i	i	?
CC(C)(CN1CCNCC1)NS(=O)(=O)c1ccc(Cl)cc1	?	i	i	23.1µM
COc1ccc(S(=O)(=O)Nc2ccc3c(c2)C(=O)N([C@@H](C)CO)C[C@H](C)[C@H](CN(C)S(=O)(=O)c2ccc(F)cc2)O3)cc1	?	i	i	?
CC1(C(=O)Nc2ccc3c(c2)OCCO3)CCN1Cc1ccc2ccccc2c1 (configuration not stated)	i	nt	i	?
COC(=O)C1CCN(C(=O)CN2C(=O)NC3(CCC(C)CC3)C2=O)CC1 (configuration not stated)	?	i	nt	i
COc1ccccc1NC(=O)CN1CCN(CC(=O)Nc2ccccc2Cl)CC1	i	nt	i	i
O=c1c2ccccc2sn1-c1ccc(F)cc1	3.7µM	i	i	3.3µM
COc1cc2[nH]c(C(=O)N3CCN(c4ccc(F)cc4)CC3)cc2c(OC)c1OC	i	nt	i	i
Cc1ccc(C2(C)NC(=O)N(CC(=O)NCCN3C(=O)S/C(=C\c4cccnc4)C3=O)C2=O)cc1 (configuration not stated)	i	nt	i	?
CCOC(=O)CN(C(=O)Cn1nnc(-c2ccc(OC)cc2)n1)C(C(=O)NC1CCCC1)c1ccc(F)cc1 (configuration not stated)	i	i	i	?
Cc1ccc(C)c(NC(=O)c2ccc(S(=O)(=O)C(F)F)cc2)c1	i	i	i	i
O=c1c2ccc(F)cc2sn1-c1ccccc1	2.9µM	nt	i	2.6µM
Cc1ccc(C)c(NC(=O)CN(C)C(=O)c2ccccc2OCc2c(C)noc2C)c1	i	i	i	i
C/C(=N\NC(=S)NC1CCCCC1)c1cccc(Br)c1	16.4µM	i	i	?
CCOc1ccc(/C=C/c2ccnc3ccccc23)cc1OCC	11µM	nt	i	10µM
COc1cccc(CNC(=S)Nc2cc(C)ccc2C)c1	25.9µM	i	nt	18.4µM
